HT1080 IDH1KD tx: HT-1080 IDH1 knockdown cell toxicity (counter line); Potency, µM (top dose mostly 46.1 µM), for the others: at the top dose activity, negative = toxicity, most hits filed as cytotoxic; HT-1080 IDH1 knockdown viability, ATP luminescence, 48 h; 2% of 360,000 active;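 also: 0% = DMSO wells and -100% = cell-free medium wells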
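Knockdown cells (IDH1KD HT-1080) received compounds 2 h after plating at 750 cells/well and were kept 48 h at 37 °C in 5% FBS RPMI. A CellTiter-Glo luminescence read gave % activity for curve fitting.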
KB-3-1 tox: KB-3-1 parental cell cytotoxicity; KB-3-1 viability, CellTiter-Glo ATP luminescence, 72 h; Potency, µM (series often up to 46.1 µM), most hits filed as cytotoxic; 1.4% of 400,000 active; AID 1347075; also: nearly all actives have a fitted effect of over 60% in size
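72 h, 37 °C compound treatment of KB-3-1 parental cells; CellTiter-Glo added, 10 min, luminescence read. Data corrected against DMSO-only plates and normalized before curve fitting.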
HT1080-NT tox: kills 2HG-producing HT-1080-NT fibrosarcoma cells | HT-1080-NT fibrosarcoma viability, CellTiter-Glo ATP luminescence, 48 h | Potency, µM (highest dose often 46.1 µM), without a hit: at the top dose activity, negative = less viability, usual class: cytotoxic | 1.6% of 360,000 active | AID 686970;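 also: NT is the 2HG producing partner of a matched IDH1 knockdown line; 0% = DMSO-treated cells and -100% = media-only wells without cells; nearly all actives have a fitted effect of over 55% in size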
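Viability by CellTiter-Glo luminescence after 48 h compound exposure at 37C of HT-1080-NT cells (750/well, RPMI, 5% FBS). % activity scaled between DMSO wells and medium-only wells, then curve-fitted and categorized by curve class.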
KB-V1 cytotox: kills drug-selected multidrug resistant KB-V1 cells. KB-V1 MDR cells viability, CellTiter-Glo, 72 h. Potency, µM (series often up to 46.1 µM), most hits filed as cytotoxic. 3.4% of 400,000 active; also: nearly all actives have a fitted effect of over 60% in size
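Cells of the MDR subline KB-V1 are plated, dosed with compound at multiple concentrations, and incubated 72 h at 37 degrees C; CellTiter-Glo is then added and luminescence read after 10 min.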
Numbers without * were called inactive; i = inactive; ? = inconclusive; / = not tested or not shown. Most compounds without a hit are left out; they make up all but 5.7% or so of the library. Calls follow the shape of the dose curve; as a rule, active = well fitted curve in the direction sought with a large enough effect; inconclusive = small, poorly fitted or top-dose-only effect, or another doubt; inactive = no such curve, though single readings can be large; an effect the other way counts as inactive or inconclusive. Unless noted, % is scaled to controls: 0 for no effect and ±100 for the full control effect; potency is read from the fitted curve at half-maximal effect.

SMILES | HT1080 IDH1KD tx | KB-3-1 tox | HT1080-NT tox | KB-V1 cytotox
O=C(CSc1nnc2c(n1)[nH]c1ccc(F)cc12)Nc1ccccc1F | 2% | i | 15% | i
Cc1ccc(Cn2nc(C)c(NC(=O)CSc3nc4c(c(C(F)(F)F)n3)CCc3ccccc3-4)c2C)cc1 | 1% | ? | 6% | 4.1µM*
O=C(c1cnn(-c2ccc(F)cc2)c1-n1cccc1)N1CCN(c2ccccc2)CC1 | / | ? | / | 23µM*
CCC(C(=O)Nc1ccc(C)c(Cl)c1)n1c(=O)c(-c2ccccc2NC(C)=O)nc2ccccc21 (configuration not stated) | / | i | / | ?
CCOc1cc(/C=C2\SC(=S)N(N3CCOCC3)C2=O)ccc1O | 7% | i | 3% | i
COc1ccc(OC)c(/C=C/C(=O)N2CCCc3ccccc32)c1 | -1% | i | -11% | ?
CCOC(=O)c1cccc(NC(=O)C2Cc3ccccc3N2C(=O)c2ccccc2)c1 (configuration not stated) | / | i | / | i
CCc1ccccc1NC(=O)CSc1ncccc1C(=O)O | / | i | / | ?
N#C/C(=C(/O)c1ccc(F)cc1)c1nc2ccccc2s1 | -28% | 8.2µM* | -7% | ?
Cc1c(O)ccc(/C=N/Nc2nc(-c3cccnc3)nc3ccccc23)c1O | ? | i | 18µM* | ?
COc1ccc(CNc2ccccc2C(=O)NCc2ccccc2)cc1COc1ccc(NC(C)=O)cc1 | -5% | / | 2% | /
CSc1nc(=O)[nH]c2nc[nH]c12 | / | i | / | i
Cc1cccc2cc3c(N)c(C(=O)N4CCc5ccccc54)sc3nc12 | ? | ? | -29% | 9.2µM*
Cc1ccc(-c2nc(C(=O)NCc3ccc(Cl)cc3)c3n2CCCCC3)cc1 | / | ? | / | 13µM*
CSc1nn(Cc2cccc(Cl)c2)c(N(C(C)=O)C(C)=O)c1S(=O)(=O)c1ccccc1 | / | i | / | i
O=C(Nc1cccc(-c2nnc(-c3ccccc3)o2)c1)C1CC1 | -12% | i | 1% | 10µM*
COCCN(CCOC)S(=O)(=O)c1ccc(C(=O)Nc2sc3c(c2C(N)=O)CCCCC3)cc1 | -2% | i | -1% | 2.9µM*
Cc1nc2ccn(Cc3ccccc3)c(=O)c2cc1C(=O)Nc1ccc(F)cc1Cl | / | i | / | i
CCOc1ccc(C2CC(=O)NC3=C2C(=O)CCC3)cc1 (configuration not stated) | 6% | i | 8% | i
O=S(=O)(c1ccc(-c2cnc(C3CC3)o2)cc1)N1CCN(c2ccc(F)cc2)CC1 | / | ? | / | i
COc1ccc(C(=O)Nc2nc(-c3cccs3)cs2)cc1 | 5% | ? | 5% | 5.8µM*
CCOc1ccc(NC(=O)c2sc3nc(N4CCOCC4)c4c(c3c2N)CC(C)(C)OC4)cc1 | -4% | 7.3µM* | -4% | i
CCCCCC1(C)NC(=S)N(c2ccccc2)N1 (configuration not stated) | ? | i | ? | i
CCC1(C)Cc2c(sc3nnn(CC(=O)Nc4ccccc4)c(=O)c23)CO1 (configuration not stated) | -17% | i | -9% | 7.3µM*
CCOC(=O)C1(CCOc2ccccc2)CCN(Cc2cccc3c2OCO3)CC1 | ? | ? | 21µM* | ?
SMILES | HT1080 IDH1KD tx | KB-3-1 tox | HT1080-NT tox | KB-V1 cytotox
O=C(c1ccc2c(c1)CCN2S(=O)(=O)c1ccccc1)N1CCN(c2cccc(Cl)c2)CC1 | / | i | / | i
O=c1ccc(-c2ccccc2)nn1Cc1c(F)cccc1Cl | / | i | / | i
CCN1C(=O)c2ccccc2S(=O)(=O)c2ccc(C(=O)NCc3ccc(C)cc3)cc21 | / | i | / | i
Nc1nc(CSc2ncccn2)nc(Nc2ccccc2)n1 | 17% | i | 8% | i
CN1CCN(c2ccccc2NC(=O)c2cccc(OCc3ccccc3)c2)CC1 | 18µM* | i | ? | i
CN(Cc1ccccc1)C(=O)C1CCC(CNS(=O)(=O)c2ccc3c(c2)CCCC(=O)N3)CC1 (configuration not stated) | / | ? | / | i
COc1ccc(/C=N/Nc2cn[nH]c(=O)c2Cl)cc1 | 20% | 7.3µM* | 14% | ?
C[N+]1(CC(=O)c2cccc([N+](=O)[O-])c2)CCOCC1 | / | i | / | i
O=C(NCc1ccccc1)c1cccc(COc2ccc(Cl)cc2)c1 | -14% | i | -12% | 18µM*
CCN(CC)S(=O)(=O)c1ccc(N2CCN(C)CC2)c(NC(=O)CSCC(=O)Nc2cccc(C)c2)c1 | -1% | i | -3% | i
CCCNC(=O)CCSc1nc(-c2ccc3c(c2)OCO3)cc(C(F)(F)F)n1 | / | i | / | ?
N#Cc1nnn2c1nc(N)c1c(F)cccc12 | 16% | ? | 7% | 2.9µM*
COc1cccc(Nc2nc(-c3cccs3)nc3ccccc23)c1 | ? | i | 16µM* | ?
COc1ccc(CCNC(=O)c2ccc3c(c2)CCN3S(=O)(=O)c2ccccc2)cc1 | / | i | / | i
CCc1ccc(CN2CCN(C(=O)c3cccc(OC)c3OC)CC2)cc1 | 14µM* | i | -12% | ?
Cc1ccc(C)c(N2CCN(Cc3nnnn3C3CCCCC3)CC2)c1 | -3% | i | -3% | 23µM*
COc1cccc(C2=CC(c3cc(Br)ccc3F)n3nnnc3N2)c1 (configuration not stated) | / | 13µM* | / | i
COc1cccc(N2CCN(c3ncnc4c3cnn4-c3ccc(C)cc3C)CC2)c1 | ? | 10µM* | 23µM* | ?
COc1ccccc1NC(=O)C1=C(C)Nc2ncnn2C1c1ccc[nH]1 (configuration not stated) | / | i | / | i
COc1cccc(C(=O)Nc2ccccc2-c2nnc(-c3ccc(C(C)(C)C)cc3)o2)c1 | / | i | / | ?
Cn1c(=O)c2c(nc(SCC(=O)c3cccs3)n2Cc2ccc(F)cc2)n(C)c1=O | 0% | i | 5% | ?
COc1ccccc1N1CCN(C(=O)c2cc3c(=O)oc4ccccc4c3s2)CC1 | / | i | / | i
Cc1ccc2[nH]c(=O)c(CN(CCCO)Cc3nnnn3Cc3ccccc3)cc2c1 | / | i | / | i
COc1ccc(N2CCN(Cc3nnc(-c4cccc(Br)c4)o3)CC2)cc1 | / | i | / | i
CCOc1ccc(CC(=O)Nc2ccc(NC(=O)c3ccco3)cc2)cc1OCC | 12µM* | i | -24% | ?
